# NS1 inh – blocks influenza NS1 protein function | 270,000 tested, 0.4% active | AID 2326 | Potency, µM (series often up to 46.1 µM); calls by dose curve; note: actives are rising curves; nearly all actives have a fitted effect of over 50% in size
#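 Growth recovery, yeast-based: influenza A NS1 expressed in S. cerevisiae causes slow growth, and suppressors are detected by OD600. The parent strain without NS1 is used as positive control.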
# FBPA Giardia inh – inhibitors of Giardia lamblia fructose-1,6-bisphosphate aldolase | AID 2451 | Potency, µM (series often up to 59.6 µM), hits mostly inhibitors | purified Giardia FBPA | 290,000 tested, 0.71% active; note: nearly all actives have a fitted effect of over 55% in size
#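 Giardia FBPA (40 nM reagent) was preincubated 10 min at RT with compound (up to 57.5 uM final), then substrate plus GAPDH/TPI/NAD/arsenate coupling system with diaphorase/resazurin was added; resorufin fluorescence (525/598 nm) was read after 20 min.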
# LmPK inh – blocks Leishmania mexicana pyruvate kinase activity | purified LmPK, Kinase-Glo ATP luminescence, 1 h | Q27686 | Potency, µM (series often up to 57.5 µM), most hits filed as inhibitors | 290,000 tested, 0.37% active
# Target sequence (Q27686 whole entry, looked up): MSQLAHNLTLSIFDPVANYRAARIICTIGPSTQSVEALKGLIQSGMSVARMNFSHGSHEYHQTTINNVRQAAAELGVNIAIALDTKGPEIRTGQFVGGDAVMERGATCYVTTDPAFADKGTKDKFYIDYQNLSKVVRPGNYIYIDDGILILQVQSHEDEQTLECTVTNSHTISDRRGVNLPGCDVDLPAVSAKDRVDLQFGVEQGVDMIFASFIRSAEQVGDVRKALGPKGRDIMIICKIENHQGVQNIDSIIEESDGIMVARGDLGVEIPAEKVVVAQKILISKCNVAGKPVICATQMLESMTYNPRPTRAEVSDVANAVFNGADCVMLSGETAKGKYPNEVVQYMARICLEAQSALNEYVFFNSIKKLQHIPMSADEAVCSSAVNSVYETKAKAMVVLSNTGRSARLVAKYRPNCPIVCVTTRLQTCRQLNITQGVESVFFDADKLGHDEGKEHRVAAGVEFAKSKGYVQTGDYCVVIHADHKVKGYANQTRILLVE
#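 ATP generated from ADP (0.1 mM) and PEP (0.5 mM) by 0.1 nM LmPK over 1 h at room temperature (pH 7.2 imidazole buffer) was detected by coupled luciferase luminescence. Values were normalized to uninhibited and no-enzyme wells.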
# TbPYK inhibitor – blocks Trypanosoma brucei pyruvate kinase. Q57TT1. TbPYK enzyme, Kinase-Glo Plus ATP luminescence, 45 min. Potency, µM (highest dose often 76.8 µM), usual class: inhibitors. 410,000 tested, 0.12% active. AID 624173; note: nearly all actives have a fitted effect of over 50% in size
#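 T. brucei PYK with substrate was exposed to pin-transferred compounds across a concentration series, then started with 130 uM ADP (final). After 45 min at room temperature, Kinase-Glo Plus luminescence was read, normalized and curve-fitted.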
# AMA1-RON2 inh – disrupts binding of P. falciparum AMA1 to RON2; AlphaScreen AMA1-biotinylated RON2 peptide binding; Potency, µM (series often up to 58.2 µM), actives largely listed as inhibitors; 360,000 tested, 0.2% active; AID 720542; note: nearly all actives have a fitted effect of over 45% in size
#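 AMA1 (3D7) with his tag at 25 nM final met compounds first, then biotinylated RON2 peptide at 25 nM; detection used donor plus acceptor beads, 10 µg/mL apiece, read by AlphaScreen after 30 min at room temperature.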
# NS1 inh valid – influenza NS1 function inhibition validation | shares compounds with NS1 inh | influenza NS1 function cell assay, 15-point titration | activity change, negative = inhibition, % at 32.9 µM | 1,400 tested, under 10 active; calls by dose curve
# Flu PR8 replic – reduces influenza A/PR/8/34 replication in MDCK cells; shares compounds with NS1 inh; MDCK infected influenza A/PR/8/34, virus titer TCID50; active compounds read low; virus titer (log TCID50), log10 TCID50 at 5 µM; 95 tested, 30% active; AID 504647; call rule not given here
# A number is an active result; - = inactive; ? = inconclusive; . = no result given; [ ] = another dose, or the depositor's remark. Most compounds without a hit are left out; they make up all but 1.2% or so of the library. Unless noted, calls come from the whole dose curve; as a rule, active = well fitted curve in the direction sought with a large enough effect; inconclusive = small, poorly fitted or top-dose-only effect, or another doubt; inactive = no such curve, though single readings can be large; an effect the other way counts as inactive or inconclusive.
SMILES,NS1 inh,FBPA Giardia inh,LmPK inh,TbPYK inhibitor,AMA1-RON2 inh,NS1 inh valid,others
O=S(=O)(Nc1cccc(-c2cn3cccnc3n2)c1)c1ccc(-c2ccccc2)cc1,11µM,-,-,-,-,-,
Fc1ccc(-c2csc(N3CCC(c4ccccc4)C3)n2)cc1 (stereo unspecified),?,-,-,?,-,-,
CCc1ccc(-c2cc(C)no2)cc1S(=O)(=O)Nc1ccc(C)cn1,-,.,-,-,-,.,
C[C@H](CCCC(C)(C)O)[C@H]1CC[C@H]2[C@@H]3CC=C4C[C@@H](O)CC[C@]4(C)[C@H]3CC[C@]12C,.,.,.,-,.,.,
Cc1nnc(SCC(=O)Nc2nc3c(s2)CC(C)CC3)s1 (stereo unspecified),?,-,-,-,-,-,
CCCC[C@@H](C)/C=C(C)/C=C(\C)C(=O)NC1=C[C@@](O)(/C=C/C=C/C=C/C(=O)NC2=C(O)CCC2=O)[C@@H]2O[C@@H]2C1=O,.,-,.,.,.,.,
COC(=O)c1ccc(C2C(C(=O)Nc3ccc(C)cc3C)=C(C)Nc3ncnn32)cc1 (stereo unspecified),22µM,-,-,-,-,-,
CNC(=S)N1N=C(c2ccc(Br)cc2)CC1c1ccc(OC)cc1 (stereo unspecified),22µM,?,-,-,-,-,
COc1ccc(OC)c(CNC(=O)C2CCN(S(=O)(=O)N3CCCC3)CC2)c1,-,-,-,-,-,.,
Cc1cc(C)c(-c2cc(NC(=O)COC(=O)c3ccc(CO)cc3)n(-c3ccccc3)n2)cc1C,11µM,-,-,-,-,-,
CN(C)S(=O)(=O)c1ccc(C(=O)NCc2ccc3[nH]c4c(c3c2)CCCC4)cc1,16µM,-,-,-,-,-,
CN(c1ccccc1)S(=O)(=O)c1ccc(Cl)c(C(=O)Nc2nc3ccccc3[nH]2)c1,10µM,-,-,-,-,-,
O=C(CSc1nc2ccccc2c2nc3ccccc3n12)NCc1ccco1,2.8µM,-,-,-,-,-,
CCCCn1c(=O)cc(O)c2ccccc21,10µM,-,-,-,-,-,
C=C1C[C@]23C[C@@]1(O)CC[C@H]2[C@@]12C=C[C@H](O)C(C)(C(=O)O1)[C@H]2[C@@H]3CC(=O)O,.,-,.,.,.,.,
Cc1cccc(-n2c(-c3ccc(Br)o3)n[nH]c2=S)c1,.,.,.,?,-,.,
Cc1nc2c(ncn2-c2ccccc2)c(=O)n1NC(=O)CN1CCN(C)CC1,3.5µM,-,-,-,-,-,
COc1ccc(CNC(=O)C2CCN(S(=O)(=O)N3CCCC3)CC2)c(OC)c1,?,-,-,-,-,-,
COc1ccc(C2CC(c3cccc(Cl)c3)n3nc(N)nc3N2)cc1 (stereo unspecified),-,-,-,-,-,.,
CC/C=C\CC[C@H](OC(=O)c1ccc(Br)cc1)C1=CCCCC1=O,.,-[12.9 µM],.,.,.,.,
Cc1ccc(S(=O)(=O)CCC(=O)OCC(=O)N2CC(=O)Nc3ccccc32)cc1,?,-,-,-,-,-,
CCc1ccc(N2C(=O)NC(=O)/C(=C\C=C\c3ccco3)C2=O)cc1,11µM,-,-,-,-,-,
Cc1ccc(C)c2[nH]c(=O)c(C(c3nnnn3Cc3ccccc3)N3CCc4ccccc4C3)cc12 (stereo unspecified),10µM,?,-,-,-,-,
Cc1nc(SCC(=O)NCc2ccco2)c2c3c(sc2n1)CCCC3,4.5µM,-,-,-,-,?,
C[C@H]1COC(=O)[C@H](Cc2ccccc2)NC(=O)[C@@H](C)COC(=O)[C@H](Cc2ccccc2)NC1=O,.,-[12.9 µM],.,.,.,.,
SMILES,NS1 inh,FBPA Giardia inh,LmPK inh,TbPYK inhibitor,AMA1-RON2 inh,NS1 inh valid,others
COc1ccccc1NC(C)C(=O)N/N=C/c1ccccc1OCc1cccc(Br)c1 (stereo unspecified),16µM,-,-,-,-,-,
CCOC(=O)C1=C(c2ccccc2)N=c2s/c(=C\c3ccc(O)cc3)c(=O)n2C1c1cccs1 (stereo unspecified),7.1µM,-,-,-,?,-,
O=C(COc1ccc(Cl)cc1Cl)NC(=S)N1CCCc2ccccc21,10µM,-,-,?,-,?,
CCCCN1CC(c2nc3ccccc3n2CCCCOc2ccccc2C)CC1=O (stereo unspecified),.,.,.,-,.,.,
Cc1c(/C=N/NC(=O)c2ccccc2O)c2ccccn2c1C(=O)c1ccc(F)cc1,?,-,-,-,-,.,
Cc1cccc(CN2CCN(Cc3ccco3)CC2)c1,-,?,-,-,?,.,
CC12CCC=CC1C(c1cccc([N+](=O)[O-])c1)N(Cc1ccccc1)C2=O (stereo unspecified),.,-,.,.,.,.,
Cc1ccc(CCN2CC(C(=O)NC3CCCC3)CC2=O)cc1 (stereo unspecified),?,-,-,-,-,-,
O=C(NCc1cccs1)C1CCCN1C(=O)Nc1ccccc1Cl (stereo unspecified),?,-,-,-,-,-,Flu PR8 replic=-
CC[C@H](C)[C@H](NC(=O)[C@H](Cc1ccc(O)cc1)NC(=O)[C@@H](NC(=O)[C@H](CCCN=C(N)N)NC(=O)[C@@H](N)CC(=O)O)C(C)C)C(=O)N[C@@H](Cc1ccc(N)cc1)C(=O)N1CCC[C@H]1C(=O)N[C@@H](Cc1ccccc1)C(=O)O,.,-,.,.,.,.,
Cc1ccc(NC(=S)N/N=C2\CCCCC2C)cc1 (stereo unspecified),.,-,-,-,-,.,
Cc1cccc(-n2cc(-c3ccc([N+](=O)[O-])cc3)[nH]c2=S)c1,-,-,-,-,-,.,
CCOC(=O)C1CCN(C(=O)CS(=O)Cc2nc(-c3ccc(C)cc3)oc2C)CC1 (stereo unspecified),11µM,-,-,-,-,-,Flu PR8 replic=-
Cn1cc([N+](=O)[O-])c(C(=O)n2cccn2)n1,?,-,-,-,-,-,
Cc1cc2cc(CNC(=O)c3cccc([N+](=O)[O-])c3)ccc2[nH]1,14µM,-,-,-,-,-,
Cc1ccc(-c2nc(CS(=O)CC(=O)N3CCN(c4ccc(F)cc4)CC3)c(C)o2)cc1 (stereo unspecified),-,.,-,-,-,.,
Cc1cnc(C(=O)OCC(=O)Nc2ccc(Cl)cc2)cn1,-,-,-,-,-,.,
CCN1CCN(CCCNC(=O)C2CCCN(c3nnc(-n4cccc4)s3)C2)CC1 (stereo unspecified),5µM,-,-,-,-,-,
COCCN1CCn2c(nc3cc(NC(=O)Cn4nc(C)c5ccccc5c4=O)ccc32)C1,?,-,-,-,-,-,
COC(=O)[C@@]1(Cc2ccccc2)[C@H]2c3cc(C(=O)N4CCCC4)n(Cc4cc(F)cc5c4OCOC5)c3C[C@H]2CN1C(=O)c1ccccc1,.,-,.,.,.,.,
Cc1ccc(C2=CC(c3cccs3)n3nnnc3N2)cc1 (stereo unspecified),3.2µM,-[12.9 µM],-,-,-,-,
Cc1cc2cc(CNC(=O)Nc3cccc(Cl)c3)ccc2n1C,?,-,-,-,-,-,
Cc1cc2n(c1)CCn1c(C)ccc1-2,12.6µM,?,-,.,.,-,
COc1ccccc1NS(=O)(=O)c1cccc(C(=O)N/N=C/c2c(C)nn(-c3ccccc3)c2N2CCCC2)c1,11µM,-,-,-,-,-,

# Compound activity (PubChem)
